Source: PubChem BioAssay (NCI)
Compounds without any hit were thinned out: in the full panel of roughly 83,000, 20% have a hit.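 48-hour exposure, single concentration, 96-well plates; percent growth endpoint where 0 means no net growth. Active: below 10.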 Values without a mark were called inactive. Active and inactive are the calls of the source.

Key:
Test in all cases: NCI-60 one-dose screen, 48 h (100 = growth as untreated, 0 = no growth, -100 = all killed)
Conditions in all cases: 10 µM
HCT-15 colon = test system: HCT-15 colon
HT29 colon = test system: HT29 colon
SNB-75 CNS = test system: SNB-75 CNS
SNB-19 CNS = test system: SNB-19 CNS
U251 CNS = test system: U251 CNS
PC-3 prostate = test system: PC-3 prostate
SK-MEL-5 melanoma = test system: SK-MEL-5 melanoma
UACC-62 melanoma = test system: UACC-62 melanoma
LOX IMVI melanoma = test system: LOX IMVI melanoma
SK-MEL-28 melanoma = test system: SK-MEL-28 melanoma

Structure (SMILES)	growth (HCT-15 colon)	growth (HT29 colon)	growth (SNB-75 CNS)	growth (SNB-19 CNS)	growth (U251 CNS)	growth (PC-3 prostate)	growth (SK-MEL-5 melanoma)	growth (UACC-62 melanoma)	growth (LOX IMVI melanoma)	growth (SK-MEL-28 melanoma)
Cc1ccc(-c2ccc(SCC(=O)Nc3ccc(Cl)c(C(F)(F)F)c3)nn2)cc1	14.9%	-19.7% (active)	-23.5% (active)	23.2%	16.5%	28.7%	18.9%	15.5%	33.9%	57.6%
N#Cc1ccc(-c2nn(-c3ccc(C(=O)O)cc3)cc2CNc2ccc(Oc3ccccc3)cc2)cc1	49.7%	34.4%	101%	28.6%	33.9%	29.5%	70%	21.9%	24.1%	21.3%
COc1ccc([C@H]2C(C(=O)c3ccc(Cl)cc3)C3(N[C@@H]2c2ccccc2)C(=O)Nc2ccc(Cl)cc23)cc1 (stereo not given in full)	-23% (active)	-50.8% (active)	35.8%	16%	-33.9% (active)	18.1%	4.07% (active)	-63.1% (active)	-100% (active)	4.54% (active)
O=c1oc2ccc(-c3ccc(F)cc3F)cc2c(=O)n1-c1ccc(Cl)c(C(F)(F)F)c1	-12% (active)	9.55% (active)	-4.03% (active)	14.7%	7.99% (active)	0.205% (active)	-91.4% (active)	-54.1% (active)	-38.6% (active)	-20.1% (active)
C/C(=C\c1ccc(O)cc1O)c1ccc2ccc(O)cc2[o+]1	12.3%	93.1%	98.1%	71%	23.5%	62.7%	76.3%	59.5%	2.95% (active)	62.3%
CC(=O)NS(=O)(=O)c1ccc(NC(=O)CSC2=NC(c3ccccc3)C(C(C)=O)=C(C)N2)cc1 (stereo not given)	101%	114%	99%	104%	116%	110%	101%	98.5%	94.9%	107%
CN1CCN(c2ccc(Nc3nc(NCCCNC(=O)c4ccc(F)cc4)c4sccc4n3)cc2)CC1	2.85% (active)	11.2%	108%	86%	19.7%	50.9%	60.8%	63.7%	13.4%	-45.3% (active)
N#Cc1c(NC(=O)c2ccc(C(F)(F)F)cc2)sc2c1CCC(O)=C2	9.23% (active)	38.2%	-3.93% (active)	55.9%	28.2%	49.2%	-28.8% (active)	13.8%	23.9%	41.6%
Cc1ccc(C(C)C)cc1NC(=O)c1ccccc1N(C)C	76.6%	74.6%	112%	93%	87.6%	73.7%	86.8%	63.1%	86.8%	92.9%
O=C(Nc1ccccc1)Nc1nc2ccccc2s1	66.7%	89.4%	109%	89.7%	95.9%	67.3%	61.1%	48.3%	83.2%	41.4%
CCN1CCN(Cc2ccc(NC(=O)c3cccc(-n4cc(-c5ccc(NC(C)=O)nc5)nn4)c3)cc2C(F)(F)F)CC1	83.9%	61.7%	104%	122%	86.6%	112%	87.3%	82.4%	72.4%	53.3%
N#C/C(=C\c1ccc(N(c2ccccc2)c2ccccc2)cc1)C(N)=O	65.1%	30.5%	95.4%	77%	32.5%	61%	31.2%	-47.3% (active)	79%	104%
CC[C@]12C=CCN3CC[C@@]4(c5cc(C#CCNc6ccc(C)c(Nc7nccc(-c8cccnc8)n7)c6)c(OC)cc5N(C)[C@H]4[C@@](O)(C(=O)OC)[C@@H]1OC(C)=O)C32 (stereo not given in full)	25.9%	25.8%	77.7%	48.1%	40.8%	37.5%	32.1%	69.4%	38.6%	37.5%
CCCCSc1nc(Nc2ccc(/C(C)=N/NC(N)=S)cc2)c(C#N)c(-c2ccccc2)n1	38.4%	61.2%	96.8%	50%	18.8%	28.9%	54.9%	64.5%	5.73% (active)	66.3%
COc1ccc2[nH]c(=O)c(CSc3nccc(-c4ccc(Cl)cc4)n3)cc2c1	36.3%	33.9%	-11.5% (active)	40.5%	13%	29.3%	44.8%	37.9%	27.9%	45.3%
CCOc1ccc(/C=N/NC(=O)Cn2nc(Cc3ccc([N+](=O)[O-])cc3)c3onc(C)c3c2=O)cc1	33.7%	34.6%	6.05% (active)	-6.58% (active)	-66% (active)	23.1%	27.7%	49.9%	-63.5% (active)	49.7%
Nc1cc(-c2cccc(C(=O)NCc3ccc4c(c3)OCO4)c2)ccn1	95.8%	111%	86%	95.2%	92.2%	103%	91.7%	93.4%	89.5%	103%
CSc1nc(-c2cccc(C)c2)c2cc(-c3ccccc3)n(C)c2n1	15.3%	9.09% (active)	-2% (active)	30.2%	17.4%	21.7%	-44.7% (active)	11.1%	21.4%	34.7%
C=C(C)[C@@H]1CC[C@]2(C)[C@H](CC=C3[C@@H]4CC(C)(C)CC[C@]4(C(=O)N4CCOCC4)CC[C@]32C)[C@@]1(C)CCCN	-83.6% (active)	-91% (active)	-91.2% (active)	-93.7% (active)	-81.2% (active)	-79.8% (active)	-96.5% (active)	-93.8% (active)	-81.7% (active)	-97% (active)
CCN1CCN(Cc2ccc(C(=O)Nc3cccc(-c4cn(-c5ccc6oc(=O)ccc6c5)nn4)c3)cc2C(F)(F)F)CC1	-100% (active)	-100% (active)	-33.2% (active)	-100% (active)	-100% (active)	-40.8% (active)	-100% (active)	-100% (active)	-100% (active)	-100% (active)
CC(=O)Oc1ccccc1C(=O)Oc1ccc(C(=O)/C=C/c2ccncc2)cc1	-4.84% (active)	22%	102%	47.2%	14.7%	54.7%	71.2%	50.6%	-44.2% (active)	68.8%
COc1ccc(-c2ccc(/C=N/NC(=O)c3[nH]c4ccc(Br)cc4c3-c3ccccc3)s2)cc1	68.4%	84.5%	88.1%	73.8%	35.9%	91.7%	106%	45.9%	75.5%	105%
CN1CCN(c2ccc(C(=O)/C=C/c3cc(Br)ccc3F)cc2)CC1	-22.6% (active)	-13.2% (active)	40.1%	56.5%	23.8%	37.1%	18.6%	64%	-91.8% (active)	90.8%
CCOc1ccc2ncc(C#Cc3cncc(C(=O)Nc4ccc(CN5CCN(C)CC5)c(C(F)(F)F)c4)c3)n2n1	-86.1% (active)	-51% (active)	-88.8% (active)	-63.3% (active)	-41.5% (active)	-34.9% (active)	-83.4% (active)	-71.3% (active)	-80% (active)	-83.1% (active)
CN(C)CCNC(=O)OCCCCOc1cc(O)c2c(=O)cc(-c3ccccc3)oc2c1	-51.8% (active)	-54.4% (active)	103%	-32.7% (active)	-64.1% (active)	10.3%	-100% (active)	-88.4% (active)	-100% (active)	-91.5% (active)
CCOP(=O)(OCC)O[C@H]1CCC(=O)[C@@H]2[C@H]1[C@H]1C[C@@H]3[C@@]4(C)CCCC(C)(C(=O)OC)[C@@H]4CC[C@@]23C=C1C(C)C (stereo not given in full)	49.8%	42.5%	100%	68.1%	42.1%	23.5%	18.1%	46.1%	62.4%	72.7%
